Shown are actives, neighbours in structure and some others; about 2.3% of the full set was active somewhere.
Tau fluor cs: counter-screen for tau fibril formation inhibitors; AID 1463; 280,000 tested, 0.93% active; Potency, µM (doses to about 57.7 µM); tau K18 P301L Alexa594 fluorescence, heparin fibrillization; note: nearly all actives have a fitted effect of over 55% in size
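Human K18 P301L tau (15 uM unlabeled plus 0.24 uM Alexa 594-labeled, final) in 100 mM sodium acetate pH 7 was mixed with compound and 20 uM heparin and incubated 6 hr at 37 C.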
Tau FP inhib: blocks human tau fibril formation measured by polarization. P10636. AID 1468. Potency, µM (titrated, usually from 57.7 µM), actives largely listed as inhibitors. 280,000 tested, 0.39% active. K18 P301L tau heparin fibrillization, Alexa594 FP, 6 h; note: nearly all actives have a fitted effect of over 55% in size
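FP of Alexa 594-tau after heparin (20 uM) induction. Substrate: human K18 P301L, 15 uM unlabeled, 0.24 uM labeled. Buffer 100 mM sodium acetate pH 7. 6 hr, 37 C.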
Tau ThT inhib: inhibitors of human tau fibril formation, thioflavin T binding | P10636 | recombinant tau K18 P301L (four-repeat tau fragment), heparin-induced fibrillization, ThT fluorescence | Potency, µM (series often up to 57.4 µM), actives largely listed as inhibitors | 270,000 tested, 2.1% active; note: nearly all actives have a fitted effect of over 55% in size
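Heparin-induced (20 uM) aggregation of recombinant human K18 P301L tau, 15 uM unlabeled with 0.24 uM labeled, pH 7 acetate buffer, 6 hr at 37 C with compound. Fibrils quantified by 30 uM ThT fluorescence after 1 hr ambient incubation.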
USP1-UAF1 inh: USP1/UAF1 (human) deubiquitinase inhibition | recombinant USP1/UAF1, Ub-Rhodamine cleavage fluorescence | Potency, µM (titrated, usually from 57.1 µM), usual class: inhibitors | 390,000 tested, 0.23% active; note: nearly all actives have a fitted effect of over 60% in size
Target sequence (O94782 whole entry, looked up): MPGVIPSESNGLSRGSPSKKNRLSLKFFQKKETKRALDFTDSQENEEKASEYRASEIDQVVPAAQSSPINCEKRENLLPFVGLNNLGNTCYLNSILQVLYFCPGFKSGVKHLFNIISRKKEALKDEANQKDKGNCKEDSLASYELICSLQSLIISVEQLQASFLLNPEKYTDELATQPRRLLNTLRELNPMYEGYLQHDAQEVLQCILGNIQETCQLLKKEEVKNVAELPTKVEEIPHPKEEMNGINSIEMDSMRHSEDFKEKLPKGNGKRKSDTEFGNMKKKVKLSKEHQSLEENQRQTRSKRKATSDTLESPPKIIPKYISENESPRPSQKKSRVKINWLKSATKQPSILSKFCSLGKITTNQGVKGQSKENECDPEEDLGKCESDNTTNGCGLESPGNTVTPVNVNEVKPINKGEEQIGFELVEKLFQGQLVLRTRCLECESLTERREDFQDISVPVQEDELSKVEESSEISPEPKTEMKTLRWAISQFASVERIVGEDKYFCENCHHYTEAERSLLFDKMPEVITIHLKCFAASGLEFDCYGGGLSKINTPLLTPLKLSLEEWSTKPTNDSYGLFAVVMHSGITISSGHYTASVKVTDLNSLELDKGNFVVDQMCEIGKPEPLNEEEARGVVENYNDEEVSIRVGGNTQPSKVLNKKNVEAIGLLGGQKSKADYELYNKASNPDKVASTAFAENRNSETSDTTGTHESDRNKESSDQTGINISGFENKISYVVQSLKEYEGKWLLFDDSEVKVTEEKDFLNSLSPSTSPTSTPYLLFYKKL
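Step one: compound is pinned into 1nM USP1/UAF1 in HEPES pH 7.8 buffer with TCEP. Step two: 15 min room-temperature incubation. Step three: Ub-Rho (150nM final) starts cleavage, tracked by fluorescence over six one-minute reads.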
Coupling enz: counter-screen for Giardia aldolase inhibitors: coupling enzyme system | coupling enzyme system counterscreen, AmpLite Red fluorescence | activity change, negative = inhibition, % at 58.2 µM, hits read low | 290,000 tested, 0.67% active | AID 2472; in the data active = activity change below about -30%
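Counterscreen lacking aldolase: glyceraldehyde-3-phosphate coupling-enzyme reagent preincubated 10 min at RT with compound (at 57.5 uM final), then substrate/coupling system with AmpLite Red added; fluorescence read at 525/598 nm after 20 min RT.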
Of the large screens only hits and unclear results are named; the others gave an inactive call; [ ] = remark or other dose. Unless noted, calls come from the whole dose curve; as a rule, active = well fitted curve in the direction sought with a large enough effect; inconclusive = small, poorly fitted or top-dose-only effect, or another doubt; inactive = no such curve, though single readings can be large; an effect the other way counts as inactive or inconclusive.

O=C(Cc1cccs1)Nc1cccc(-c2nc3cc4ccccc4cc3[nH]2)c1	Tau fluor cs 14µM[quencher], Tau FP inhib 28µM, Tau ThT inhib inconclusive
CC(=O)c1ccc(NC(=S)NCCc2ccc(S(N)(=O)=O)cc2)cc1	Tau ThT inhib inconclusive
Cc1ccc(CNC(=O)Cn2c(=O)n(-c3ccc(C)cc3)c(=O)c3c2c2cc(C)ccc2n3C)cc1	none (no result: Coupling enz)
COc1ccc(CCNC(=O)Cn2c(=O)c3cccn3c3ccccc32)cc1OC	Tau fluor cs inconclusive, Tau FP inhib 14µM (no result: Coupling enz)
COc1ccc(-c2cc(C)nc3c(-c4ccc(OC)c(OC)c4)c(C)nn23)cc1	Tau fluor cs 14µM[quencher], Tau FP inhib inconclusive, Tau ThT inhib 10µM (no result: Coupling enz)
COC(=O)c1cccnc1-n1c(=O)c2cccnc2n(CC(=O)Nc2cccc(C(F)(F)F)c2)c1=O	Tau fluor cs inconclusive (no result: Coupling enz)
COc1cc(/C=N/NC(=O)C(Cc2c[nH]c3ccccc23)NC(=O)OCc2ccccc2)cc([N+](=O)[O-])c1O (centres undefined)	Tau fluor cs inconclusive, Tau FP inhib inconclusive, Tau ThT inhib 12.6µM, USP1-UAF1 inh inconclusive
COc1ccc(-c2c(C#N)c(SCC(=O)Nc3ccc(C)c(C)c3)nc(C)c2C(=O)Nc2ccc(Cl)cc2)cc1	Tau FP inhib inconclusive (no result: Coupling enz)
CCOC(=O)c1ccc(COC(=O)c2ccc3c(c2)-c2ccccc2C3=O)cc1	Tau ThT inhib inconclusive
C(=Cc1cccnc1)c1ccncc1	none (no result: Tau fluor cs, Tau FP inhib, Tau ThT inhib, Coupling enz)
CCC1=C2CC[C@H]3C(=O)NC(=O)[C@H]3[C@H]2[C@@]2(C)C(=NCC(=O)OC)OC(=O)N2C1=O	none (no result: USP1-UAF1 inh)
Cc1ccc(C)c2[nH]c(=O)c(CN(Cc3nnnn3C3CCCCC3)CC3CCCO3)cc12 (centres undefined)	Coupling enz -36.6
COc1ccc(N2CSC3=C(C#N)C(c4cccs4)CC(=O)N3C2)cc1 (centres undefined)	Tau fluor cs inconclusive, Tau FP inhib 25µM, Tau ThT inhib 13µM, Coupling enz -49
O=C(NCc1ccco1)c1cccc(Nc2nc3ccc(Br)cc3[nH]2)c1	Tau fluor cs 10µM[quencher], Tau FP inhib inconclusive, Tau ThT inhib 28µM
COc1cc(Nc2nc(SCC(=O)c3ccc(Cl)c(Cl)c3)nc3ccccc23)cc(OC)c1	Tau fluor cs inconclusive, Tau FP inhib 14µM, USP1-UAF1 inh inconclusive (no result: Coupling enz)
CN1/C(=C\C=C2/SC(=S)NC2=O)C(C)(C)c2ccccc21	Tau fluor cs inconclusive, Tau ThT inhib 3.5µM, USP1-UAF1 inh 25µM
CN(C)C=Nc1nonc1-c1ccccc1	none
Cc1ccc(C(=O)N/N=C(/CC(=O)c2cccs2)C(F)(F)F)cc1	Tau ThT inhib inconclusive
O=c1cc(-c2ccc([N+](=O)[O-])cc2)nc2cc(-c3ccc(F)cc3)[nH]n12	Tau fluor cs inconclusive, Tau ThT inhib 10µM
O=C(Nc1ccc(F)c(F)c1)C(c1ccccc1)N1Cc2ccccc2C1=O (centres undefined)	none (no result: Coupling enz)
CCc1cccc2cc3c(N)c(C(=O)Nc4ccc(S(=O)(=O)N5CCCC5)cc4)sc3nc12	Tau fluor cs inconclusive, Tau FP inhib inconclusive, Tau ThT inhib 5.6µM
O=C1CCCC2=C1C(c1ccc(Cl)cc1)C1C(=O)c3ccccc3C1=N2 (centres undefined)	Tau fluor cs 22.4µM[quencher], Tau ThT inhib 15.8µM
O=C1NC(=Nc2ccc(O)cc2)S/C1=C\C=C\c1ccco1	Tau fluor cs inconclusive, Tau FP inhib inconclusive, Tau ThT inhib 1.6µM, USP1-UAF1 inh inconclusive
Cc1ccc(C(=O)/C=C/c2ccc3c(c2)OCCO3)c(O)c1	Tau ThT inhib 6.3µM, USP1-UAF1 inh inconclusive
CCOC(=O)c1c2ccc(OCC(=O)N/N=C/c3ccc(Cl)cc3)cc2n2ccccc12	Tau fluor cs inconclusive (no result: USP1-UAF1 inh)
CN(C)NC(=S)Nc1ccc2nc(-c3ccccn3)c(-c3ccccn3)nc2c1	Tau FP inhib inconclusive, Tau ThT inhib inconclusive
COC(=O)C1=C(C)[C@@H](O)[C@@H](C)[C@](C)(c2cc(OC)c(C)c(OC)c2COc2ccccc2)O1	none (no result: USP1-UAF1 inh)
Cc1[nH][nH]c(=O)c1C(c1cc([N+](=O)[O-])ccc1O)c1c(C)[nH][nH]c1=O	Tau ThT inhib inconclusive
COc1c(Cl)cc(C(=O)Nc2cccc(-c3nc4ccccc4[nH]3)c2)cc1Cl	Tau fluor cs inconclusive, Tau FP inhib 22.4µM, Tau ThT inhib inconclusive (no result: Coupling enz)
COc1cc(/C=N/NC(=O)c2cccc([N+](=O)[O-])c2)ccc1OC(=O)c1ccco1	Tau fluor cs inconclusive, Tau ThT inhib inconclusive
N#C/C(=C/c1ccc(N2CCCCC2)o1)C(=O)Nc1ccc(Cl)cc1	Tau ThT inhib inconclusive, USP1-UAF1 inh 28µM

Compound activity: PubChem, National Center for Advancing Translational Sciences (NCATS)
